# From PubChem BioAssay (EPA / NIEHS)
# Calls of active or inactive are those of the source. The calls were made as follows: active = hit-call score of the fitted dose curve at least 0.9, where 1 is the maximum; inactive = score below 0.9.
# Read-out: Monocyte Chemoattractant Protein-1 (MCP1), CCL2 (gene 6347)
# Assay: BSK_3C_MCP1: BioMAP Diversity Plus: 3C Assay for Monocyte Chemoattractant Protein-1 (MCP1) Biomarker Activity (AID 2283017)
# Conditions: primary human endothelial cells (HUVEC); actives raise or lower the signal
# Experimental: BSK_3C is a cell-based, multiplexed-readout assay that uses umbilical vein endothelium, a human vascular primary cell, with measurements taken at 24 hours after chemical dosing in a 96-well plate.BSK_3C_MCP1 is an assay component measured in the BSK_3C assay. It measures MCP-1 antibody related to regulation of gene expression using ELISA technology.Data from the assay component BSK_3C_MCP1 was analyzed into 1 assay endpoint. This assay endpoint, BSK_3C_MCP1, was analyzed with bidirectional fitting relative to DMSO as the negative control and baseline of activity. Using a type of binding reporter, gain or loss-of-signal activity can be used to understand changes in the signaling as they relate to the gene CCL2. Furthermore, this assay endpoint can be referred to as a primary readout, because this assay has produced multiple assay endpoints where this one serves a signaling function. To generalize the intended target to other relatable targets, this assay endpoint is annotated to the cytokine intended target family, where the subfamily is chemotactic factor.
# The levels of cell surface (or secreted, indicated by the prefix "s") biomarker endpoints were measured by ELISA. Overt cytotoxicity to cells in confluent adherent cultures (all systems other than the BT system) was assessed by measuring total protein levels using sulforhodamine B (SRB) staining in parallel cultures at the time of biomarker measurements, indicated as SRB endpoints. For proliferation assays for adherent cell types, individual cell types are cultured at sub-confluence and relative cell numbers quantified by SRB staining at time points optimized for each system (48 h: 3C and CASM3C systems; 72 h: BT and HDF3CGF systems; 96 h: SAg system). SRB was performed by staining cells with 0.1% SRB after fixation with 10% TCA and reading wells at 560 nm.Viability and proliferation of PBMC (T cells) was quantified by Alamar Blue reduction for the SAg and BT systems. For PBMC viability (referred to as PBMC Cytotoxicity within the assay endpoint names), cells were plated (75,000/well in a 96-well plate) and then chemical samples added for 1 h before addition of activators, SEB and TSST-1 (20 ng/mL final concentration each). Cells were incubated for 90 h. Then, Alamar Blue (20 uL/well) (Invitrogen, Cat DAL1100) was added for 6 h, and the plates were read with a fluorescence microplate reader at 546/580 nm (excitation/emission). For PBMC proliferation, cells were plated and activated as above but incubated for only 16 h prior to addition of Alamar Blue. Plates were read after 6 h.
Compound,outcome,AC50
Cc1ccc(C(C)C)cc1,inactive,–
COc1cccc([C@H](O)C2CCN(CCc3ccc(F)cc3)CC2)c1OC,inactive,–
CC(C)(C)c1cc(/C=C2\SC(N)=NC2=O)cc(C(C)(C)C)c1O,–,30.6 µM (active)
O=C=NCCCCCCN=C=O,inactive,–
Cc1cc2c(cc1C(F)(F)F)N(C(=O)Nc1ccc(Oc3cccnc3C)nc1)CC2,inactive,–
O=c1ccc2ccccc2o1,inactive,–
O=C(O)c1ccccc1-n1cc(C(=O)O)c(=O)c2cc(Nc3c(F)cc(F)cc3Cl)c(Cl)cc21,inactive,–
COc1cc(C(=O)NC2CCN(C)CC2)ccc1Nc1ncc2c(n1)N(C1CCCC1)CC(F)(F)C(=O)N2C,–,12 µM (active)
CCCCCCCCOC(=O)c1cc(O)c(O)c(O)c1,–,31.8 µM (active)
CC[C@@H]1C[C@H](N(Cc2cc(C(F)(F)F)cc(C(F)(F)F)c2)C(C)=O)c2cc(C(F)(F)F)ccc2N1C(=O)OC(C)C,inactive,–
Oc1ccc2ccccc2c1,inactive,–
c1ccc(C[n+]2cccc3ccccc32)cc1,inactive,–
CCCCCCCCCCCO,inactive,–
OC12N=C(c3ccccc3)SC1Cc1cc(Cl)ccc12 (stereo not given),inactive,–
Oc1ccccc1,inactive,–
O=C(Nc1ccc(Cl)cc1)Nc1ccc(Cl)c(Cl)c1,–,3.28 µM (active)
Cc1cccc2ccccc12,inactive,–
C[C@]12CC[C@@H]3c4ccc(O)cc4CC[C@H]3[C@@H]1CCC2=O,inactive,–
O=C(O)c1ccccc1C(=O)OCc1ccccc1,inactive,–
CC[C@H](NC(=O)c1cc(F)ccc1NS(=O)(=O)c1cccc2cccnc12)c1ccccc1,inactive,–

Compound,outcome,AC50
CN(C[C@@H](CC[N+]12CCC(C3CCCCC3)(CC1)CC2)c1ccc(Cl)c(Cl)c1)C(=O)c1cc(C(F)(F)F)cc(C(F)(F)F)c1,–,21.1 µM (active)
CN1C(=O)N(c2ccccc2Br)Cc2cnc(Nc3ccc4c(c3)OCC(CO)O4)nc21 (stereo not given),–,14.7 µM (active)
CN1C(=O)CC[C@H]1c1cccnc1,inactive,–
CC/C(=C(/CC)c1ccc(O)cc1)c1ccc(O)cc1,–,31 µM (active)
O=C1O[C@H]([C@@H](O)CO)C(O)=C1O,inactive,–
CC(C)(O)c1ccc(CNC(=O)c2cccnc2Oc2ccc3nonc3c2)cc1,inactive,–
CC(O)CC(C)(C)O (stereo not given),inactive,–
c1ccc2n[nH]nc2c1,inactive,–
NCc1cccc(C2CCN(C(=O)c3ccc(C#Cc4ccccc4F)o3)CC2)c1,–,20.8 µM (active)
CC(C)(C)c1csc(-c2cc3cc(OCc4ccccc4CC(=O)O)ccc3o2)n1,–,21.6 µM (active)
CCCCCc1ccc(N)cc1,inactive,–
CCN(Cc1cccnc1)C(=O)c1cccc(Cl)c1[C@]1(C)C(=O)N(Cc2ccc(OC)cc2OC)c2ccc(Cl)cc21,–,6.68 µM (active)
c1ccc2ccccc2c1,inactive,–
CCCCOC(=O)c1ccc(O)cc1,inactive,–
Clc1ccccc1C(c1ccccc1)(c1ccccc1)n1ccnc1,–,15.9 µM (active)
Cc1occc1C(=O)Nc1ccc(C(=O)N2CCC(F)(F)/C(=C\C(=O)N3CCC(N4CCCCC4)CC3)c3ccccc32)cc1,inactive,–
CCCCCCCCCCCC[N+](C)(C)C,–,20 µM (active)
OCCO,inactive,–
CCCCCCCCN(C)CCCCCCCC,inactive,–
CCN(Cc1cccc(S(=O)(=O)O)c1)c1ccc(C(=C2C=CC(=[N+](CC)Cc3cccc(S(=O)(=O)O)c3)C=C2)c2ccccc2S(=O)(=O)[O-])cc1,inactive,–
